Several values for one entry are separate records, joined by “and”; a condition that tells them apart may be missing. Equal values may be shown once. Activity calls are given as the source filed them. Rule for the calls: active = hit-call score of the fitted dose curve at least 0.9, where 1 is the maximum; inactive = score below 0.9.

In this assay the target is human CYP3A5, CYP3A5 (gene 1577) (UniProt P20815). As to the kind of experiment: NVS_ADME_hCYP3A5: NovaScreen (NVS) CYP450-related Enzyme Activity (ADME) Assay for human CYP3A5. On the procedure: NVS_ADME_hCYP3A5 is a biochemical, single-readout assay that uses extracted gene-proteins in a cell-free assay. Measurements were taken 0.5 hour after chemical dosing in a 96-well plate.NVS_ADME_hCYP3A5 is one of one assay component(s) measured or calculated from the NVS_ADME_hCYP3A5 assay. It is designed to make measurements of enzyme activity, a form of enzyme reporter, as detected with fluorescence intensity signals by Fluorescence technology.Data from the assay component NVS_ADME_hCYP3A5 was analyzed into 1 assay endpoint. This assay endpoint, NVS_ADME_hCYP3A5, was analyzed in the positive analysis fitting direction relative to Acetonitrile as the negative control and baseline of activity. Using a type of enzyme reporter, loss-of-signal activity can be used to understand changes in the enzymatic activity as they relate to the gene CYP3A5. Furthermore, this assay endpoint can be referred to as a primary readout, because this assay has produced […] where this one serves a enzymatic activity function. To generalize the intended target to other relatable targets, this assay endpoint is annotated to the cyp intended target family, where the subfamily is xenobiotic metabolism. […]
human CYP3A5, CYP3A5 (gene 1577), sequence (P20815 whole entry, looked up): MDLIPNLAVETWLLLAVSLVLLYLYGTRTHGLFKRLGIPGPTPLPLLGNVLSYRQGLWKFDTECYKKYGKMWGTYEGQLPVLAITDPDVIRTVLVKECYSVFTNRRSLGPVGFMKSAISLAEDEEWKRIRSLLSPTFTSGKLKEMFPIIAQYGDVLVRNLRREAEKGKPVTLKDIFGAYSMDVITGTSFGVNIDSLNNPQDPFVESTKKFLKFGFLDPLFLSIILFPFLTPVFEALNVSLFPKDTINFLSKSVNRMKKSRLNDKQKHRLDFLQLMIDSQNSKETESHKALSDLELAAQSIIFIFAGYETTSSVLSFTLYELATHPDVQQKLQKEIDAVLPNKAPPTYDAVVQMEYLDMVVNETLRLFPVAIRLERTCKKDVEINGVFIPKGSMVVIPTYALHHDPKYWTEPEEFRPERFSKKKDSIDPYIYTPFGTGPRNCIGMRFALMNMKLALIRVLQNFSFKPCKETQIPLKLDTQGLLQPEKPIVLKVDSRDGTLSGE

In general, AC50 refers to the concentration at which the activity in the assay is half-maximal. As to `C#C[C@]1(O)CC[C@H]2[C@@H]3CCc4cc(O)ccc4[C@H]3CC[C@@]21C`, the AC50 is 1.84 µM (active) and 3.89 µM (active) and 1.71 µM (active).

The values above are taken from PubChem BioAssay AID2283109 (EPA ToxCast).
